# The whole screen tested about 68,000 compounds, of which about 2,700 (4%) showed an effect of 50% or more. The sample holds strong results, similar compounds and a random draw of the others, so the mix is not that of the screen.
# System: Plasmodium berghei
# Assay: Screen against P. berghei liver stage (PbLuc), transformed with Luciferase, at 2uM
# Format: functional, HepG2
# Conditions: tested at 2 uM
row,SMILES,INHIBITION [%]
1,CCN1CCN(C2CCN(Cc3ccc(Cl)s3)CC2)C1=O,18.52
2,CCn1nc(C)c(CN(CCOC)C(=O)c2ccccc2N(C)C)c1C,15.74
3,COc1cc(COCC2CCN(Cc3ccccn3)CC2)cc(OC)c1,5.98
4,CCN(C(C)=O)c1nc(CN2CCN(c3nccs3)CC2)cs1,55.36
5,c1csc(-c2nc(CN3CCOC(Cn4cccn4)C3)cs2)c1 (stereo not drawn),45.83
6,Clc1ccc(COCC2CCN(Cc3ccccn3)CC2)cc1,-7.16
7,COc1ccccc1CN1CC[C@H]2C[C@@H](C(=O)N3CCCC3)O[C@H]2C1,52.4
8,Nc1no[n+]([O-])c1C(=O)NCc1ccccn1,-18.45
9,COc1cccc(OCC2CCCN(C(=O)CCCn3cccn3)C2)c1 (stereo not drawn),31.51
10,Cn1cnnc1C1CCCN(C(=O)c2cc(Cl)c3c(c2)OCO3)C1 (stereo not drawn),3.9
11,O=C(NCc1cc(N2CCOCC2)ncn1)c1cccc(CO)n1,-15.77
12,O=C(CCCOc1ccc(F)cc1F)N1CCCC1Cn1cccn1 (stereo not drawn),6.12
13,O=C(O)c1cc(C2=CCCCC2)cc(S(=O)(=O)NCc2ccccn2)c1,40.88
14,CN(Cc1ccc2nsnc2c1)CC1(O)CNCCOC1 (stereo not drawn),-1.57
15,Cc1cc(C)c(OCC(=O)NS(=O)(=O)c2cccnc2)c(C)c1,-76.17
16,Cn1ccnc1CN1CCC2(CC1)CCN(Cc1ccoc1)C2,-78.53
17,Cc1nccc(CNC(=O)N2CCN(Cc3ccccc3)C[C@H]2C)n1,58.93
18,O=C1N[C@@H]2CCN(C(=O)C3CC3)[C@@H]2C(=O)N1c1ccc(F)cc1,34.24
19,O=C(c1cocn1)N1C[C@H]2CCC[C@@]2(COc2ccccn2)C1,-14.27
20,CCCn1cc(-c2cc(-c3ccoc3)c(C#N)c(N)n2)c(C)n1,61.28
21,CN(C)[C@H]1CCCCN(C(=O)c2cccc(-c3cccc(F)c3)c2)C1,36.79
22,O=C(CN1CCOc2ccccc2C1)NCc1cc2n(n1)CCNC2,5.75
23,Cc1nc(CN2CCCCC2CCc2ccc(O)cc2)co1 (stereo not drawn),0.58
24,Cc1n[nH]c2ncc(CNC3CCCN(c4ncccn4)C3)cc12 (stereo not drawn),42.17
25,CNc1ncc(CN(C)C(=O)CCc2cc3n(n2)CCCNC3)cn1,20.76
26,COc1cccc(CN2CCc3nc(C(=O)NCC(C)C)sc3CC2)c1,-4.19

row,SMILES,INHIBITION [%]
1,O=S(=O)(c1ccc(F)cc1)n1cc(Cl)cn1,-0.9
2,CN1CCCCC1CCC(=O)NCCCn1ncc2ccccc21 (stereo not drawn),28.19
3,CN1CCN(C(=O)c2cnsn2)c2ccc(F)cc21,36.24
4,Cc1cccc(N2CCN(CCNC(=O)C(C)n3cncn3)CC2)c1 (stereo not drawn),12.88
5,CC(C)(C)Oc1ccc(NCC(=O)NCc2ccco2)cc1,-62.92
6,c1ccc(Cc2noc(CN3CCc4cncnc4C3)n2)cc1,56.02
7,CN(Cc1ccc(F)cc1)C(=O)CN1CCOC(Cn2cncn2)C1 (stereo not drawn),2.08
8,Cn1ccc(C(=O)NCc2ccc(N3CCCC3)nc2)cc1=O,9.3
9,Cn1ccc(C(=O)N2C[C@@H]3CN(CC4CC4)CCO[C@@H]3C2)n1,42.79
10,Cc1nc(CCNC(=O)NC2CCCc3c2cnn3CCO)cs1 (stereo not drawn),-47.76
11,Cc1ccc2nc(C(=O)N3CCCC[C@]4(C)NC(=O)CCC[C@H]34)cn2c1,55.74
12,CCCC(=O)N1C[C@@H]2CCN(c3cnccn3)C[C@@H]2C1,50.72
13,NC(=O)C1CCN(C(=O)c2cccn2Cc2cccs2)C1 (stereo not drawn),-8.9
14,c1cnc(N2CC[C@@H](OCC3CC3)[C@@H]2Cc2cccnc2)nc1,23.21
15,CCN(CCn1cccn1)Cc1nc(-c2ccoc2)oc1C,-16.71
16,COc1cc(C(=O)NS(=O)(=O)c2cccc(C#N)c2)ccc1C,23.92
17,CCN1CC(CN(C)Cc2nc(-c3cccc(Cl)c3)oc2C)CC1=O (stereo not drawn),32.26
18,CSCCNC(=O)C1CCC(=O)N(C2CCCC2)C1 (stereo not drawn),21.24
19,Cc1occc1C(=O)N1CCC2(CCC(=O)N(CC(N)=O)C2)CC1,-26.32
20,COC(=O)C1CCN(C(=O)Cn2ccc(-c3ccccc3)n2)CC1,-7.16
21,CC(NC(=O)N1CCN(c2cccs2)CC1)c1ccc(C#N)cc1 (stereo not drawn),16.79
22,Cc1ccc(-c2nc(C(=O)NCC3CCOC3)cs2)cc1 (stereo not drawn),49.9
23,c1ccc(Cc2noc(CN3CCOC(Cn4cccn4)C3)n2)cc1 (stereo not drawn),-0.6
24,Cc1cc(C(=O)N2CCc3nc(N4CCCC4)nc(C)c3CC2)c(C)o1,22.96
25,CC(CN1CCOCC1)NC1CCN(Cc2cccc(O)c2)CC1 (stereo not drawn),58.12
26,CCCc1nnc(N2CC[C@](C)(O)[C@H](C)C2)s1,40.28

row,SMILES,INHIBITION [%]
1,COCCOC(=O)N1CCC(c2nccn2CC2CC2)CC1,-1.87
2,Cc1cc(CNC2CCCN(Cc3noc(C4CC4)n3)C2)on1 (stereo not drawn),7.01
3,C=C(C)CNc1ccc(C(=O)N(CC)Cc2nccn2C)cn1,-13.51
4,Cc1nnc(NC(=O)CN2CCc3c(nc(C4CC4)n3C)C2)s1,51.94
5,O=c1c(NCc2ccccn2)c(NCC(O)CN2CCOCC2)c1=O (stereo not drawn),15.02
6,COCC(NC(=O)c1ccco1)c1cccc(C(F)(F)F)c1 (stereo not drawn),39.45
7,O=C(c1ccco1)N1CCC2(CCCN(c3ncccn3)C2)C1 (stereo not drawn),-18.02
8,CC(C)C(=O)N1CCC2(CN(CC3CCCC3)C2)C1,0.32
9,CC(C)S(=O)(=O)NC(=O)c1cc(-c2cccc(Cl)c2)no1,38.67
10,CCN(CC)C(=O)COc1ccnc2cc(OC)ccc12,50.42
11,OC1(c2ccccc2F)CCN(Cc2ccccc2N2CCCC2)CC1,14.73
12,CCn1c(C)nnc1CN(C)C1CCN(CCn2cccn2)C1 (stereo not drawn),-53.72
13,O=C(CC1CC1)N[C@@H]1CN(Cc2ccncc2)C[C@@H]2CCCO[C@@H]21,29.01
14,CCOc1ncccc1C(=O)NC1CC(=O)N(CC(F)(F)F)C1 (stereo not drawn),-27.19
15,COCCOCCC(=O)Nc1c(-c2ccc(F)cc2)ncn1C,35.68
16,O=C(CCC1CCCC1)N1CCC(c2cc3ncccc3c(O)n2)CC1,22.39
17,Cc1nc(C2CCCN(C(=O)c3ccc(OCC4CC4)nc3)C2)no1 (stereo not drawn),28.65
18,COc1ccc(CC(=O)N(C)c2cccnc2N(C)C)c(Cl)c1,54.29
19,Cc1ncccc1C(=O)Nc1cccc(Cn2ccccc2=O)c1,45.67
20,Cc1nc(C2CCCN(C(=O)c3ccco3)C2)no1 (stereo not drawn),51.32
21,CS(=O)(=O)NCCCN1CCCC1c1cccc(Br)c1 (stereo not drawn),-8.52
22,COC(=O)C(C)NC(=O)CSCc1nc(O)c2cc(C(C)C)sc2n1 (stereo not drawn),52.08
23,O=C(N[C@@H]1CC[C@@H](N2CCCC2)[C@@H]1O)c1cc2ccccc2[nH]1,51.88
24,CC(C)CN1CCC2(Cc3ccccc3NC2=O)C1 (stereo not drawn),-1.69
25,COCCN1CCC2(CC1)CN(C(=O)c1ccccc1)CCO2,58.4
26,CC(C)(C)CN1CCC(c2nnc(Cn3ccnc3)n2C2CC2)CC1,-13.72

row,SMILES,INHIBITION [%]
1,COc1ccc2c(C)nc(N3CCN([C@H]4CCCC[C@@H]4O)CC3)nc2c1,-104.21
2,CCNC(=O)[C@@H]1CCCN1[C@@H](C(=O)NC)c1ccccc1,-11.34
3,COc1cc2[nH]c(=O)c(CN3CCC[C@H]3CO)cc2c(OC)c1OC,63.1
4,CC(C)n1nc2c(cc1=O)CN(c1ncnc3sccc13)CC2,-35.16
5,COc1ccc(CCNC(=O)N2CCCC(c3nncn3C)C2)cc1 (stereo not drawn),55.45
6,CCOCCN1CCC(C(=O)c2cc(F)ccc2F)CC1,43
7,Cc1nc(CN2CCOC(c3ccc(Cl)cc3)C2)oc1C (stereo not drawn),5.28
8,CCc1ccc(NC(=O)N2C[C@@H]3C[C@H](C(=O)NC)[C@H](C2)O3)cc1,-56.73
9,CN(C1CCN(C(=O)NCCc2ccc(F)cc2F)CC1)S(C)(=O)=O,8.56
10,CC(C)c1nnc2n1CCN(C(=O)CN1CCc3sccc3C1)C2,-9.3
11,CN(C)[C@@H]1C[C@@H](CO)N(C(=O)Nc2cccc(F)c2F)C1,-57.1
12,CC(Cn1cccn1)NC(=O)c1ccsc1 (stereo not drawn),-18.04
13,O=C(C1CCS(=O)(=O)CC1)N1CCC(Cc2ccc(F)cc2)CC1,9.75
14,CC(=O)N1CC2(CCN(C(=O)c3ccoc3)C2)C1,67.62
15,C1CN(CC2CC2)C(COCC2CC2)c2nnn(CC3CC3)c21 (stereo not drawn),61.44
16,CNC(=O)[C@H]1C[C@@H]2CN(S(=O)(=O)c3cccc(C)c3)C[C@@H]2N1C,27.95
17,Cc1cc(C(=O)NCCc2cn3nc(C)sc3n2)c(C)o1,55.66
18,NC1CCC(Nc2nccc(CCC(F)(F)F)n2)CC1 (stereo not drawn),2.17
19,COCC1CN(c2ccc3c(Cl)ccnc3c2F)CCO1 (stereo not drawn),-90.94
20,NC(=O)c1cccc(CC2CCN(C(=O)CO)C2)c1 (stereo not drawn),-5.6
21,O=C(NCc1ncc(-c2ccccc2)o1)NC1CCC(O)CC1 (stereo not drawn),13.58
22,Cc1nc[nH]c1CN(Cc1ccc(F)cc1)C1CC(C)(C)NC(C)(C)C1,-24.35
23,CCc1nc(CN2CCCN(C(=O)C3CCOCC3)CC2)cs1,-17.37
24,Cc1ccc(N(CC(=O)N2CCCCC2)C(=O)C2COCCO2)cc1 (stereo not drawn),72.49
25,CCO[C@H]1CO[C@@]2(CCCN(S(=O)(=O)c3ccccc3)C2)C1,-89.74

# Reference: ChEMBL document CHEMBL4513216, “Probing the Open Global Health Chemical Diversity Library for Multistage-Active Starting Points for Next-Generation Antimalarials” (ACS Infect Dis, 2020)
